# Laboratory results: PubChem BioAssay (NCI)
# About 83,000 compounds went through this panel and 20% of them were active in at least one assay; those are over-represented in the sample as a whole.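 96-well plates, one dose, 48 hours. Percent growth reported; active if below 10.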 Values without a mark were called inactive. Active and inactive are the calls of the source.
# Test system: UACC-62 melanoma
# Test: NCI-60 one-dose screen, 48 h (100 = growth as untreated, 0 = no growth, -100 = all killed)
# Conditions: 10 µM unless noted
row,SMILES,growth
1,COc1cc(C2CC(C3C(=O)N(C)C(=O)N(C)C3=O)=NN2C=O)cc(OC)c1OC (stereo not given),93.9%
2,C=C1CCC2C3(C)COC(c4ccccc4)OC3CCC2(C)C1C/C=C1/C(=O)OCC1OC(C)=O (stereo not given),90.2%
3,Clc1ccc(C2=NN(c3ccc(Cl)cc3)C(c3cccc(Nc4ccnc5cc(Cl)ccc45)c3)C2)cc1 (stereo not given),88.3%
4,CC(=O)N1N=C(c2ccc(Nc3nc(NCCO)nc(NCCO)n3)cc2)CC1c1ccc(Cl)cc1 (stereo not given),107%
5,O=C(c1ccccc1)c1ccc(Oc2ccc([N+](=O)[O-])cc2[N+](=O)[O-])cc1,62%
6,O=C(C(=O)N1CCOCC1)c1cn(CCCn2cc(C(=O)C(=O)N3CCOCC3)c3ccccc32)c2ccccc12,93.5%
7,CC(C)CC1NC(=O)C(CCCN)NC(=O)C(C(C)C)NC(=O)C2CCCN2C(=O)C(Cc2ccccc2)NC(=O)C(CC(C)C)NC(=O)C(CCCN)NC(=O)C(C(C)C)NC(=O)C2CCCN2C(=O)C(Cc2ccccc2)NC1=O (stereo not given),-75.3% (active)
8,Cc1csc(C#Cc2cncc(O)c2)n1,98.7%
9,COc1cc(/C=C/C(=O)C(C(=O)/C=C/c2ccc(OC(=O)CCNC34CC5CC(CC(C5)C3)C4)c(OC)c2)C(=O)CCNC23CC4CC(CC(C4)C2)C3)ccc1OC(=O)CCNC12CC3CC(CC(C3)C1)C2 (stereo not given),20.2%
10,C/C=C(/C(=C/C)c1ccc(O)cc1)c1ccc(O)cc1,31.2%
11,COc1cc(/C=C/C(=O)CC(=O)/C=C/c2ccc(OC(=O)CCNC34CC5CC(CC(C5)C3)C4)c(OC)c2)ccc1OC(=O)CCNC12CC3CC(CC(C3)C1)C2,43.2%
12,Oc1c(Cl)cc(Cl)c(Cl)c1Cc1c(O)c(Cl)cc(Cl)c1Cl,2.95% (active)
13,COc1cc(C2CC(c3ccc(C)cc3)=NN2C=O)ccc1OCCN(C)C (stereo not given),100%
14,NS(=O)(=O)c1cc(C2(O)NC(=O)c3ccccc32)ccc1Cl (stereo not given),103%
15,CCn1cnc(C[C@H](NC(=O)[C@H](CCCCNC(=O)Nc2cc(C(F)(F)F)cc(C(F)(F)F)c2)NC(=O)Nc2cc(C(F)(F)F)cc(C(F)(F)F)c2)C(=O)OC)c1,-88.3% [100 µM] (active)
16,CS(=O)(=O)N1CCN(Cc2cc3nc(-c4cccc5[nH]ncc45)nc(N4CCOCC4)c3s2)CC1 (tested in a mixture with another compound),-13.5% (active)
17,CN(C)c1ccc(-c2nc3ncc(Br)cc3o2)cc1,87.3%
18,COc1ccc(-c2cc(-c3nnc(SCC(=O)Nc4ccc(C(C)=O)cc4)n3-c3ccccc3)c3ccccc3n2)cc1OC,111%
19,Nc1nc(NC2CC2)c2ncn(C3C=CC(CO)C3)c2n1 (stereo not given),83.6%
20,C[C@]12CCC(=O)C=C1CC[C@H]1[C@@H]3C[C@@H](O)[C@](O)(C(=O)CO)[C@@]3(C)C[C@H](O)[C@@]12F,98%

row,SMILES,growth
1,NS(=O)(=O)c1cc2c(cc1Cl)NC=NS2(=O)=O,103%
2,COc1cnc2c(c1)C(=O)c1c-2n(CCCn2ccnc2)c(=O)c2cc(F)ccc12,-55% (active)
3,NC(=O)c1cc(Br)cc(Br)c1NS(=O)(=O)c1ccccc1,94.9%
4,CN(C)c1ccc(-n2nc3ccccc3n2)cc1,81.1%
5,CC1CN(C2CCCCC2)C(=O)NC1=O (stereo not given),87.5%
6,O=C1C=CC(=O)N1c1ccccc1N1C(=O)C=CC1=O,87.4%
7,Cc1n(Cc2ccc3ccccc3c2)c2ccccc2[n+]1Cc1ccc2ccccc2c1,-57.9% (active)
8,C[C@H]1O[C@@H](O[C@H]2[C@@H](O)C[C@H](O[C@H]3[C@@H](O)C[C@H](O[C@H]4CC[C@]5(C)C6C[C@@H](O)[C@]7(C)[C@@H](C8=CC(=O)OC8)CC[C@]7(O)C6CC[C@@H]5C4)O[C@@H]3C)O[C@@H]2C)C[C@H](O)[C@@H]1O (stereo not given in full),-98.8% (active)
9,O=C(CNc1ccc2c(c1)C(=O)c1ccccc1C2=O)Nc1ccc2c(c1)C(=O)c1ccccc1C2=O,-93.3% (active)
10,Cc1sc2nc(N3CCCCC3)[nH]c(=O)c2c1C,97.5%
11,NC(=NCCCCCCN=C(N)/N=C(\N)Nc1ccc(Cl)cc1)/N=C(\N)Nc1ccc(Cl)cc1,8.7% (active)
12,COc1cc(NC(=O)NCc2ccco2)ccc1-c1ccc(NC(=O)NCc2ccco2)cc1OC,45.3%
13,CSc1nc(Nc2ccc(S(=O)(=O)Nc3ccon3)cc2)c(C#N)c(-c2ccc(Cl)cc2)n1,107%
14,COP(=O)(OC)C(c1ccc(O)cc1)(c1ccc(O)cc1)c1ccc(O)cc1,98.7%
15,C=C1CCC2C(C)(COC(=O)CC)C(OC(=O)CC)CCC2(C)C1C/C=C1/C(=O)OCC1OC(=O)CC (stereo not given),0.659% (active)
16,Cc1cnc2nc(-c3ccc(N(C)C)cc3)cn2c1,96%
17,Cc1ccc2nc3c(n2c1)C(=O)C(=O)c1ccccc1-3,-89% (active)
18,CC(C)=CCCC(C)c1ccc(C)c2c1OCN(CC1CCNCC1)C2 (stereo not given),63.5%
19,CCOc1cc(/C=C/C(=O)C(C(=O)/C=C/c2ccc(OC(=O)CNc3nc4ccccc4[nH]3)c(OCC)c2)C(=O)CNc2nc3ccccc3[nH]2)ccc1OC(=O)CNc1nc2ccccc2[nH]1,-61.4% (active)
20,COc1ccc(C(=O)/C=C/c2cccc(Nc3ccnc4cc(Cl)ccc34)c2)cc1,27.8%
